# Screening results (PubChem BioAssay)
# ssDAF12 agonist – S. stercoralis DAF-12 activation, primary screen; HEK293 ssDAF-12/GRIP1 lit1-tk-luc reporter, luminescence; % of 3 µM dafachronic acid response; activation, % at 6.8 µM; 370,000 compounds, 1% hits;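 active means activation above the mean over all tested compounds plus 3 SD, cut at about 0.9% in these data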;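 further: 0% = DMSO-only wells and 100% = 3 µM delta7-dafachronic acid wells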
# hcDAF12 agonist – H. contortus DAF-12 activation, primary screen | HEK293 hcDAF-12 lit1-tk-luc reporter, luminescence; 0% DMSO, 100% Δ7-dafachronic acid | activation, % at 6.8 µM | 370,000 compounds, 1.4% hits;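 active means activation above the mean of all tested compounds plus 3 SD, cut at about 5.5% in these data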;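 further: 100% = response to 3 µM Δ7-dafachronic acid high control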
# DAX1 inh-1 – blocks DAX1 repression of SF-1 activated StAR promoter. 370,000 compounds, 1.1% hits. HEK293T StAR-luciferase reporter, SF-1/DAX-1 repression relief. inhibition, % at 6.8 µM;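 active means inhibition above the mean over all tested compounds plus 3 SD, cut at about 3.6% in these data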;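 further: 0% = DAX-1 cells with DMSO and 100% = cells lacking DAX-1 with DMSO; higher inhibition means more luminescence from relief of DAX-1 repression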
# DAX1 inh-2 – NR0B1 (DAX1) inhibition; P51843; inhibition, % at 6.75 µM; AID 504766; 340,000 compounds, 0.99% hits; HEK293 Gal4-DAX1 luciferase reporter, luminescence;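 active means inhibition above the mean over all tested compounds plus 3 SD, cut at about 4.2% in these data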;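 further: 0% = DAX1-transfected cells with DMSO and 100% = empty-vector control cells with DMSO; inhibition shows as a rise in luminescence from relieved DAX1 repression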
# Target sequence (P51843 207-470 limits assumed): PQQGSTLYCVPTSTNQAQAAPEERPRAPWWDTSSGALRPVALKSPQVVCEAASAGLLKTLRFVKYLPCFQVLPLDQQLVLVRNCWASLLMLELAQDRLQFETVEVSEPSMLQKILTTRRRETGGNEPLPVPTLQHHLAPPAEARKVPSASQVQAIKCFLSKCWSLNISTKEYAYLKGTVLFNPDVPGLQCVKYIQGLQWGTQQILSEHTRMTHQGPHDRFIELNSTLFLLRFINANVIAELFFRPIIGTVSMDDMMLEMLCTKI
# hgDAF-12 ag – agonists of H. glycines DAF-12 nuclear receptor | 370,000 compounds, 1.8% hits | activation, % at 6.8 µM | HEK293 GAL4-hgDAF12 UAS-luciferase reporter, agonist luminescence; normalized to butyrate control | AID 687014;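 active means activation above a cutoff set at the mean of all screened compounds plus 3 SD, cut at about 10% in these data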;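 further: 0% = DMSO wells and 100% = sodium butyrate wells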
# * hit, by the source's call; / = not tested or not shown. Compounds with a hit are over-represented: about 4.1% of the library has one in this group of screens.
SMILES,ssDAF12 agonist,hcDAF12 agonist,DAX1 inh-1,DAX1 inh-2,hgDAF-12 ag
O=C(CCNC(=O)c1ccccc1Cl)Nc1ccc(Br)c(C(F)(F)F)c1,19*,0,0,0,0
COC(=O)C(Cc1c[nH]c2ccccc12)NC(=O)C(C)C (stereo unspecified),-1,1,-1,0,-1
CC(=O)Nc1nc2ccc(NC(=O)c3ccco3)cc2s1,-1,1,1,0,4
Cc1ccnc(NC(=O)CNC(=O)c2ccco2)c1,0,0,3.8*,0,1
O=C(c1ccccc1)C1CCN(c2ncnc3sccc23)CC1,-3,-6,/,/,-8
O=C(CC1CCCCC1)NCCCN1CCOCC1,-1,6.1*,0,-1,-1
Cc1cccc(C)c1Nc1nc2ccccc2o1,0,-1,0,-1,-2
COC1=C[C@H](C(=O)NCCNC(C)=O)[C@@]2(C)Cc3ccccc3[C@H]2CC1=O,-1,-2,0,/,-4
CCOc1ccc(-c2nc(-c3cccnc3)no2)cc1,0,4,4.5*,-1,12*
Cc1cccc(NC(=O)c2ccc3c(c2)OCCO3)c1C,0,4,2,0,12*
COc1cc(/C=C/c2nnc3c4ccccc4ncn23)cc(OC)c1OC,-2,-4,-2,-2,-4
CCN(CC)c1ccc(Nc2nc(-c3cccnc3)cs2)cc1,-1,0,0,0,6
CC(C)CCNC(=O)CO/N=C/c1ccccc1OC(F)F,-1,1,0,0,0
CC(=O)Nc1ccccc1,-1,0,0,1,0
CCN(CC)C(=O)CC[C@H]1CC[C@]2(CCCN(Cc3ccc(OC)cc3)C2)O1,-1,1,1,/,1
COc1ccc(C(=O)O/N=C(\N)c2ccncc2)cc1OC,-1,0,0,1,5
Cc1nc(Nc2ccccc2)sc1C,-1,2,0,7.2*,1
Cc1cccc(NC(=O)COC(=O)Cc2c[nH]c3ccccc23)c1C,0,1,0,-1,2
COCC1CCCN(C(=O)c2ccc3oc(CCCc4ccccc4)nc3c2)C1 (stereo unspecified),-1,-3,-2,-1,-2
Cc1c(Cl)cccc1NC(=O)CSc1sc2c(O)cc(=O)[nH]c2c1C#N,-1,-2,0,4.4*,1
O=C(CCC(=O)c1ccc[nH]1)c1ccc(Cl)cc1,-1,6.0*,1,3,12*
Cc1ccc(-n2nc(CC#N)c(C#N)c2N)cc1Cl,1.3*,5,0,0,-1
CC(=O)Nc1cc(C(=O)OCC(=O)c2ccccc2)ccc1C,0,7.0*,4,0,12*
Cc1cc(C(=O)NN)c(C)o1,-1,1,1,6.2*,5
Cc1cc(=O)[nH]c(SCC(=O)Nc2cccc(S(=O)(=O)N3CCOCC3)c2)n1,-1,-2,3.7*,1,0
SMILES,ssDAF12 agonist,hcDAF12 agonist,DAX1 inh-1,DAX1 inh-2,hgDAF-12 ag
Cc1ccc(Nc2ccc(C(=O)O)cc2N)cc1,1.1*,2,3,/,7
COC(=O)[C@]12C[C@H](CC(=O)N3CCCCC3)C(=O)N(CCc3ccc(OC)c(OC)c3)C1=C[C@H](COCc1ccccc1)O[C@@H]2C,-1,-1,0,/,0
CC1CCN(Cc2nc(-c3ccccc3)no2)CC1,-1,5,1,4,13*
CC(=O)c1sc(NC(=O)COc2ccccc2)nc1C,0,2,2,4.5*,10
COc1cccc(CSc2nc3cc4c(cc3cc2C)OCCO4)c1,-1,2,0,0,0
COc1ccccc1NC(=O)C/C(C)=N/NC(=O)c1ccccn1,0,4,2,3,13*
CCc1cc2c(=O)c(-c3cnn(-c4ccccc4)c3)c(C)oc2cc1OCC(=O)Nc1ccc(F)c(F)c1,1.9*,1,0,0,1
c1ccc(N2CCN(c3nc4cc5c(cc4s3)OCO5)CC2)cc1,0,0,0,0,6
O=C(NCc1ccco1)c1ccc(-c2ccccc2Cl)o1,-1,2,1,7.0*,5
CCOC(=O)c1ccc(-c2ccc3c(c2)CCC3)nc1C,0,5.6*,2,2,10
c1ccc(C[n+]2c(-c3ccccc3)csc2Nc2ccccc2)cc1,0,3,2,3,8
CC(Sc1nncn1C)C(=O)Nc1ccc2ccccc2c1 (stereo unspecified),-1,1,3,4.6*,1
CCNC(=O)C[C@H]1CC[C@H]2[C@@H](COc3ccc(NC(=O)Nc4ccccc4)cc3C(=O)N2C)O1,-1,2,2,/,-3
O=C(OC12CCCN(C1)/C(=C/c1cccc(Cl)c1)C2)c1cccc(F)c1 (stereo unspecified),-1,-3,0,/,-2
O=C(c1ccccc1)c1coc2ccc(O)c(Cl)c12,0,2,1,3,5
CCNC(=O)c1ccc(NC(=O)CC2SC(N3CCCC3)=NC2=O)cc1 (stereo unspecified),1.1*,2,0,0,0
O=C(O)c1cc(N/N=C/c2ccc(OCc3ccccc3)cc2)ccc1Cl,-1,0,0,0,2
O=C(N/N=C/C1CC2CCC1C2)C1CC1 (stereo unspecified),-1,2,3.7*,0,1
Nc1ccc(-c2nnc(-c3ccc(N)cc3)o2)cc1,0,2,2,4.4*,7
CN1CCN(C(=O)c2cc(-c3ccccc3)on2)CC1,-1,1,1,0,4
C[C@H](CO)N1C[C@H](C)[C@@H](CN(C)C(=O)c2cc(-c3ccccc3)on2)OCc2cn(nn2)CCCC1=O,-1,0,-1,1,-1
CCC(C)[C@H](NC(=O)OC(C)(C)C)C(=O)N[C@@H](Cc1ccccc1)C(=O)OC (stereo partly specified),-1,-1,0,/,-4
Cc1cc2ncn(CCC(=O)NC(C)(C)C)c2cc1C,-1,2,1,-1,2
CCCC[C@H](C(=O)N(C)c1cccc(OC)c1)[C@@H](O)c1ccc2ccccc2c1,-1,-3,-1,/,-1
